# Test results from the supplement of paper PMC8728848.
# Many of the other results were omitted from the sample, so the strongest signals are more common in it than they were.
# What was measured:
# Assay in all cases: glycan array binding signal (z-score within array); higher = stronger binding
# [1] = molecular target: Fuc(a1-2)Gal(b1-3)GalNAc(b1-3)Gal(b1-4)Glc; conditions: glycan notation: IUPAC condensed, linker removed
# Procedure, shortened: (§1)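 Glycan array binding is given as a within-array Z-score, which can be read as non-binding when negative. The arrays, 3228 of them, came from the Consortium for Functional Glycomics database and were retained only where the protein sequence was available. Z-scores were averaged across arrays of the same protein sequence at different concentrations or buffers and across linkers.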
# [2] = molecular target: Fuc(a1-2)Gal(b1-3)GlcNAc(b1-3)Gal(b1-4)Glc; conditions: glycan notation: IUPAC condensed, linker removed
# Procedure, shortened: as §1
# [3] = molecular target: Fuc(a1-2)Gal(b1-4)GlcNAc; conditions: glycan notation: IUPAC condensed, linker removed
# Procedure, shortened: as §1
# [4] = molecular target: Gal(a1-3)Gal(b1-4)Glc; conditions: glycan notation: IUPAC condensed, linker removed
# Procedure, shortened: as §1
# [5] = molecular target: Gal(b1-3)GalNAc(b1-3)Gal(b1-4)Glc; conditions: glycan notation: IUPAC condensed, linker removed
# Procedure, shortened: as §1
# [6] = molecular target: Gal(b1-3)[Fuc(a1-4)]GlcNAc(b1-3)Gal(b1-4)GlcNAc; conditions: glycan notation: IUPAC condensed, linker removed
# Procedure, shortened: as §1
# [7] = molecular target: Gal(b1-3)[Neu5Ac(a2-6)]GalNAc; conditions: glycan notation: IUPAC condensed, linker removed
# Procedure, shortened: as §1
# [8] = molecular target: Gal(b1-3)[Neu5Ac(a2-6)]GlcNAc(a1-4)Gal(b1-4)Glc; conditions: glycan notation: IUPAC condensed, linker removed
# Procedure, shortened: as §1
# [9] = molecular target: Gal(b1-3)[Neu5Ac(a2-6)]GlcNAc(b1-6)Gal(b1-4)Glc; conditions: glycan notation: IUPAC condensed, linker removed
# Procedure, shortened: as §1
# [10] = molecular target: Gal(b1-3)[Neu5Ac(b2-6)]GalNAc; conditions: glycan notation: IUPAC condensed, linker removed
# Procedure, shortened: as §1
# [11] = molecular target: Gal(b1-4)GlcNAc(b1-3)Gal(b1-4)Glc; conditions: glycan notation: IUPAC condensed, linker removed
# Procedure, shortened: as §1
# [12] = molecular target: Gal(b1-4)GlcNAc(b1-6)GalNAc; conditions: glycan notation: IUPAC condensed, linker removed
# Procedure, shortened: as §1
# [13] = molecular target: Gal3S(b1-4)Glc; conditions: glycan notation: IUPAC condensed, linker removed
# Procedure, shortened: as §1
# [14] = molecular target: Gal4S(b1-4)GlcNAc; conditions: glycan notation: IUPAC condensed, linker removed
# Procedure, shortened: as §1
# [15] = molecular target: GalNAc(a1-3)Gal; conditions: glycan notation: IUPAC condensed, linker removed
# Procedure, shortened: as §1
# [16] = molecular target: GlcNAc(b1-2)Gal(b1-3)GlcNAc; conditions: glycan notation: IUPAC condensed, linker removed
# Procedure, shortened: as §1
# [17] = molecular target: Man(a1-2)Man(a1-3)[Man(a1-6)]Man(a1-6)[Man(a1-2)Man(a1-3)]Man(b1-4)GlcNAc(b1-4)GlcNAc; conditions: glycan notation: IUPAC condensed, linker removed
# Procedure, shortened: as §1
# [18] = molecular target: Man(a1-3)[Man(a1-6)]Man(a1-6)[Man(a1-2)Man(a1-3)]Man(b1-4)GlcNAc(b1-4)GlcNAc; conditions: glycan notation: IUPAC condensed, linker removed
# Procedure, shortened: as §1
# [19] = molecular target: Man(a1-3)[Man(a1-6)]Man(b1-4)GlcNAc(b1-4)GlcNAc; conditions: glycan notation: IUPAC condensed, linker removed
# Procedure, shortened: as §1
# [20] = molecular target: Neu5Ac(a2-3)Gal(b1-4)GlcNAc6S; conditions: glycan notation: IUPAC condensed, linker removed
# Procedure, shortened: as §1
# [21] = molecular target: Neu5Ac(a2-3)Gal6S(b1-4)GlcNAc; conditions: glycan notation: IUPAC condensed, linker removed
# Procedure, shortened: as §1
# [22] = molecular target: Neu5Ac(a2-8)Neu5Ac(a2-8)Neu5Ac(a2-8)Neu5Ac(a2-3)[GalNAc(b1-4)]Gal(b1-4)Glc; conditions: glycan notation: IUPAC condensed, linker removed
# Procedure, shortened: as §1
# [23] = molecular target: Fuc(a1-2)Gal(b1-3)GalNAc(b1-3)Gal(a1-4)Gal(b1-4)Glc; conditions: glycan notation: IUPAC condensed, linker removed; mutation: R343A
# Procedure, shortened: as §1
# [24] = molecular target: Fuc(a1-4)GlcNAc; conditions: glycan notation: IUPAC condensed, linker removed; mutation: R343A
# Procedure, shortened: as §1
# [25] = molecular target: Gal(a1-3)GalNAc; conditions: glycan notation: IUPAC condensed, linker removed; mutation: R343A
# Procedure, shortened: as §1
# [26] = molecular target: Gal(b1-3)Gal; conditions: glycan notation: IUPAC condensed, linker removed; mutation: R343A
# Procedure, shortened: as §1
# [27] = molecular target: Gal(b1-3)GlcNAc(b1-3)Gal(b1-4)Glc; conditions: glycan notation: IUPAC condensed, linker removed; mutation: R343A
# Procedure, shortened: as §1
# [28] = molecular target: Gal(b1-4)GalNAc(a1-3)[Fuc(a1-2)]Gal(b1-4)GlcNAc; conditions: glycan notation: IUPAC condensed, linker removed; mutation: R343A
# Procedure, shortened: as §1
# [29] = molecular target: Gal(b1-4)Glc; conditions: glycan notation: IUPAC condensed, linker removed; mutation: R343A
# Procedure, shortened: as §1
# [30] = molecular target: Gal3S(b1-3)[Fuc(a1-4)]GlcNAc; conditions: glycan notation: IUPAC condensed, linker removed; mutation: R343A
# Procedure, shortened: as §1
# [31] = molecular target: GlcNAc(b1-3)Gal(b1-4)GlcNAc(b1-3)Gal(b1-4)GlcNAc; conditions: glycan notation: IUPAC condensed, linker removed; mutation: R343A
# Procedure, shortened: as §1
# [32] = molecular target: Kdn(a2-3)Gal(b1-4)GlcNAc; conditions: glycan notation: IUPAC condensed, linker removed; mutation: R343A
# Procedure, shortened: as §1
# [33] = molecular target: Man(a1-2)Man(a1-3)[Man(a1-2)Man(a1-6)]Man; conditions: glycan notation: IUPAC condensed, linker removed; mutation: R343A
# Procedure, shortened: as §1
# [34] = molecular target: Man(a1-2)Man(a1-3)[Man(a1-2)Man(a1-6)]Man(a1-6)[Man(a1-2)Man(a1-2)Man(a1-3)]Man; conditions: glycan notation: IUPAC condensed, linker removed; mutation: R343A
# Procedure, shortened: as §1
# [35] = molecular target: Man(a1-2)Man(a1-3)[Man(a1-2)Man(a1-6)]Man(a1-6)[Man(a1-2)Man(a1-2)Man(a1-3)]Man(b1-4)GlcNAc(b1-4)GlcNAc; conditions: glycan notation: IUPAC condensed, linker removed; mutation: R343A
# Procedure, shortened: as §1
# [36] = molecular target: Man(a1-2)Man(a1-6)[Man(a1-3)]Man(a1-6)[Man(a1-2)Man(a1-2)Man(a1-3)]Man; conditions: glycan notation: IUPAC condensed, linker removed; mutation: R343A
# Procedure, shortened: as §1
# [37] = molecular target: Neu5Ac(a2-3)Gal(b1-4)GlcNAc(b1-3)Gal(b1-4)[Fuc(a1-3)]GlcNAc; conditions: glycan notation: IUPAC condensed, linker removed; mutation: R343A
# Procedure, shortened: as §1
# [38] = molecular target: Neu5Gc(b2-6)Gal(b1-4)GlcNAc; conditions: glycan notation: IUPAC condensed, linker removed; mutation: R343A
# Procedure, shortened: as §1
binder,measurement,setting,value
T7P4 (Tuber borchii) (protein) GSHIGPYMSFYASSEDVRTIEEGGRTWLVGRARRADGSWQDIKLDLDNIIGNRDGHLTWGEQNFTQSASDIRFNFEGSNVPVLRAKLRNAAGGEQESDLNLGERLTNNNGDLVFN,glycan array binding signal (z-score),[1],6.04
same,glycan array binding signal (z-score),[2],5.88
same,glycan array binding signal (z-score),[3],-0.207
same,glycan array binding signal (z-score),[4],-0.222
same,glycan array binding signal (z-score),[5],5.7
same,glycan array binding signal (z-score),[6],-0.207
same,glycan array binding signal (z-score),[7],-0.213
same,glycan array binding signal (z-score),[8],5.89
same,glycan array binding signal (z-score),[9],5.74
same,glycan array binding signal (z-score),[10],-0.16
same,glycan array binding signal (z-score),[11],2.77
same,glycan array binding signal (z-score),[12],-0.221
same,glycan array binding signal (z-score),[13],-0.008
same,glycan array binding signal (z-score),[14],-0.202
same,glycan array binding signal (z-score),[15],-0.215
same,glycan array binding signal (z-score),[16],0.204
same,glycan array binding signal (z-score),[17],-0.213
same,glycan array binding signal (z-score),[18],-0.223
same,glycan array binding signal (z-score),[19],-0.226
same,glycan array binding signal (z-score),[20],-0.208
same,glycan array binding signal (z-score),[21],-0.213
same,glycan array binding signal (z-score),[22],-0.223
Surfactant Protein D (Human); Neck + Carbohydrate Recognition Domain (NCRD) (Homo sapiens) (protein) MLLFLLSALVLLTQPLGYLEAEMKTYSHRTMPSACTLVMCSSVESGLPGRDRDGREGPRGEKGDPGLPGAAGQAGMPGQAGPVGPKGDNGSVGEPGPKGDTGPSGPPGPPGVPGPAGREGALGKQGNIGPQGKPGPKGEAGPKGEVGAPGMQGSAGARGLAGPKGERGVPGERGVPGNTGAAGSAGAMGPQGSPGARGPPGLKGDKGIPGDKGAKGESGLPDVASLRQQVEALQGQVQHLQAAFSQYKKVELFPNGQSVGEKIFKTAQFVKPFTEAQLLCTQAGGQLASPRSAAENAALQQLVVAKNEAAFLSMTDSKTEGKFTYPTGESLVYSNWAPGEPNDDGGSEDCVEIFTNGKWNDAACGEKRLVVCEF,glycan array binding signal (z-score),[23],-0.236
same,glycan array binding signal (z-score),[2]; mutation: R343A,-0.397
same,glycan array binding signal (z-score),[3]; mutation: R343A,-0.207
same,glycan array binding signal (z-score),[24],-0.016
same,glycan array binding signal (z-score),[25],-0.163
same,glycan array binding signal (z-score),[26],-0.274
same,glycan array binding signal (z-score),[27],-0.279
same,glycan array binding signal (z-score),[28],-0.214
same,glycan array binding signal (z-score),[29],-0.341
same,glycan array binding signal (z-score),[30],0.046
same,glycan array binding signal (z-score),[31],-0.173
same,glycan array binding signal (z-score),[32],-0.194
same,glycan array binding signal (z-score),[33],9.14
same,glycan array binding signal (z-score),[34],6.17
same,glycan array binding signal (z-score),[35],-0.269
same,glycan array binding signal (z-score),[17]; mutation: R343A,9.15
same,glycan array binding signal (z-score),[36],2.79
same,glycan array binding signal (z-score),[18]; mutation: R343A,6.5
same,glycan array binding signal (z-score),[37],-0.226
same,glycan array binding signal (z-score),[38],-0.326
